# Chronic BCR inh – qHTS Assay to Find Inhibitors of Chronic Active B-Cell Receptor Signaling. Potency, µM (doses to about 46.1 µM), without a hit: top-dose activity change, negative = inhibition, usual class: inhibitors. ABC-DLBCL IkBa-CBG/CBR reporter, luminescence ratio, 4 h. 340,000 compounds, 0.05% hits; active = well fitted inhibition curve with a large enough effect in the signal ratio, with a control signal flat, not every such curve was filed as active; inconclusive = small, poorly fitted or top-dose-only effect, or effect the other way, or a change in a side signal; the % refers to the signal ratio;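 note: plate controls were basal doxycycline-induced cells for no effect and cells given 10 µM MG132 for full effect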
#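 Doxycycline induced both beetle luciferases in TMD8 lymphoma cells; IKK-driven degradation limits the IkappaBalpha-fused green signal, while red luminescence normalises for cell number and nonspecific effects. Compounds tested up to 46 uM, 4 hrs.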
# USP2a block – qHTS Assay for Inhibitors of Ubiquitin-specific Protease USP2a Using CHOP2 as the Reporter; Ubiquitin carboxyl-terminal hydrolase 2 (Homo sapiens), O75604; USP2 core, Ub-CHOP2 coupled fluorogenic reporter, 485/531; Potency, µM (series often up to 38.3 µM), without a hit: top-dose activity change, negative = inhibition, most hits filed as inhibitors; 330,000 compounds, 0.01% hits; AID 463254, 2010;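 note: plate controls were DMSO wells for no effect and full inhibition by NEM control for full effect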
#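 Deubiquitinase activity read as fluorescence (485/531 nm) after Ub-CHOP2 cleavage activates the enterokinase reporter on its substrate; USP2 core 10nM, Ub-CHOP2 and substrate 25nM each, 30min compound preincubation then 60min RT; data normalized to NEM, curves fitted.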
# Tb PGK inh – qHTS Assay to Find Inhibitors of Phosphoglycerate Kinase; 380,000 compounds, 0.043% hits; PGK/GAPDH coupled, Kinase-Glo luminescence, 60 min; Potency, µM (titrated, usually from 57.5 µM), without a hit: at the highest dose activity change, negative = inhibition, most hits filed as inhibitors; Phosphoglycerate kinase, glycosomal (Trypanosoma brucei brucei), P07378; note: % is set by controls: 0 for no effect and ±100 for the full control effect; nearly all actives have a fitted effect of over 60% in size
#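 Luminescent ATP detection (Kinase-Glo Plus) follows a 60-minute room-temperature incubation, with wells lacking PGK as controls. Buffer: 100 mM TEA (pH 7.6), 5 mM MgCl2, 0.01% Tween-20. Coupling enzyme GAPDH (100 nM final) supplies unstable 1,3-BPG in-well.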
# Tb PFK inh-1 – qHTS Assay to Find Inhibitors of T. brucei phosphofructokinase; ATP-dependent 6-phosphofructokinase (Trypanosoma brucei brucei), O15648; T. brucei PFK, ADP-Glo luminescence; Potency, µM (titrated, usually from 57.5 µM), without a hit: at the top dose activity, negative = inhibition, actives largely listed as inhibitors; 330,000 compounds, 0.17% hits;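 note: 0% = uninhibited 1x PFK enzyme wells and -100% = no-enzyme wells; nearly all actives have a fitted effect of over 60% in size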
# Target sequence (O15648 whole entry, looked up): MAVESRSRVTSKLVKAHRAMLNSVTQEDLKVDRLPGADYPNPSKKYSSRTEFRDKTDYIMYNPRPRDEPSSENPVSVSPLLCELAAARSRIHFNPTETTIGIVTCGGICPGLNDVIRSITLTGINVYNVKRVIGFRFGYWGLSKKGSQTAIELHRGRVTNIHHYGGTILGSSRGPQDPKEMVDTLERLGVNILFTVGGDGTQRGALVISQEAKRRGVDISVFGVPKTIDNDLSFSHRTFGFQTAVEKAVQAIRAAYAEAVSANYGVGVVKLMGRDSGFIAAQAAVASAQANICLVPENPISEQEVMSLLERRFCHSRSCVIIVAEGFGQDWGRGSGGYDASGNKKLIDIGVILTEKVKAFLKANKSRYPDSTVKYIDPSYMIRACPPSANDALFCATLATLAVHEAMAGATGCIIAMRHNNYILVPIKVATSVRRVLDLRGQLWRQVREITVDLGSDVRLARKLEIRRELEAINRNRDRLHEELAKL
#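 1.25 nM PFK with 0.5 mM F6P and 0.1 mM ATP in 0.1 M TEA pH 8.0, 5 mM MgCl2, incubated 45 min at room temperature; ADP measured by ADP-Glo luminescence; compounds titrated up to 57 uM.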
# RGS4 inh – Inhibitors of Regulator of G Protein Signaling (RGS) 4: qHTS. Regulator of G-protein signaling 4 (Homo sapiens), P49798. 390,000 compounds, 0.039% hits. Potency, µM (doses to about 114 µM), inactives show top-dose activity change, negative = inhibition, actives largely listed as inhibitors. Transcreener GDP fluorescence polarization, RGS4-accelerated GTP hydrolysis; note: % is set by controls: 0 for no effect and ±100 for the full control effect; nearly all actives have a fitted effect of over 75% in size
#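 MLSMR compounds (23 nl, pin-transferred) preincubated 10 min at room temperature with a 500nM (2x) first reagent, then RGS4 at 900nM (2x) plus Transcreener GDP mix added; fluorescence polarization (620/688 nm) read before and after 90 min at 30 °C.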
# Tb PFK KinaseGlo – Tb PFK orthogonal confirmatory assay using ATP depletion (Kinase-Glo Plus) as an alternative measure of Tb PFK activity: Hit Validation | shares compounds with Tb PFK inh-1 | Tb PFK enzyme, ATP depletion, Kinase-Glo Plus luminescence | Potency, µM (top dose mostly 57.5 µM), without a hit: at the top dose inhibition | 1,100 compounds, 47% hits; calls by dose curve; note: nearly all actives have a fitted effect of over 60% in size
# Tb PFK inh-2 – Inhibitors of T. brucei phosphofructokinase: Hit Validation; shares compounds with Tb PFK inh-1; AID 504637, 2011; Potency, µM (titrated, usually from 57.5 µM), for inactives: at the top dose activity change, negative = inhibition, usual class: inhibitors; 1,100 compounds, 41% hits; purified T. brucei PFK, ADP-Glo luminescence, 45 min;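 note: plate controls were full PFK enzyme control for no effect and no enzyme control for full effect; nearly all actives have a fitted effect of over 60% in size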
# Numbers without * were called inactive; i = inactive; ? = inconclusive; . = not tested or not shown; [ ] = remark or other dose. This is a sample that favours compounds with a hit; in the whole collection about 0.25% have one here. Unless noted, calls come from the whole dose curve; as a rule, active = well fitted curve in the direction sought with a large enough effect; inconclusive = small, poorly fitted or top-dose-only effect, or another doubt; inactive = no such curve, though single readings can be large; an effect the other way counts as inactive or inconclusive. Potency is the fitted concentration of half-maximal effect.
SMILES,Chronic BCR inh,USP2a block,Tb PGK inh,Tb PFK inh-1,RGS4 inh,Tb PFK KinaseGlo,Tb PFK inh-2
O=C(COC(=O)c1ccccc1Cl)Nc1ccc2[nH]c(=O)[nH]c2c1,-2%,0%,-3%,-25%,16%,.,.
CC(C)(C)OC(=O)N1CCCC1C(=O)NC1COC2CC(n3cc(F)c(=O)[nH]c3=O)OC12 (stereo not drawn),.,.,.,.,-12%,.,.
CN1CCc2cccc3c2[C@@H]1Cc1ccc(O)c(O)c1-3,?,3%,-8%,4.3µM*,i,1.7µM*,6µM*
CCCS(=O)(=O)N1CCN(Cc2ccc([N+](=O)[O-])cc2)CC1,-1%,1%,i,-17%,19%,.,.
COc1ccc(C2/C=C\CN(C(=O)CC(C)(C)C)C(C)C(=O)N2Cc2ccc(F)cc2)cc1 (stereo not drawn),.,.,.,.,-2%,.,.
COc1ccc(C)cc1-n1nnnc1SCC(=O)NC(=O)NCc1ccco1,3%,-3%,-20%,11µM*,-14%,10%,-11%
CCOc1ccccc1NC(=O)C(NS(=O)(=O)c1ccc2c(c1)CCC(=O)N2)c1ccccc1 (stereo not drawn),.,.,i,.,-12%,.,.
COc1ccc(/C=C/c2nnc(NC(=O)COc3ccc(Cl)cc3)s2)cc1,.,.,.,.,11%,.,.
Cc1c(Cl)cccc1NC(=O)C(=O)NNC(=O)c1ccccc1F,-11%,-3%,i,?,8%,-27%,?
Cc1cc[n+](-c2[nH]c(=O)sc2/C=N/N=C(\[O-])c2ccncc2)cc1,3%,3%,-6%,19µM*,-2%,?,-21%
CC(CNc1ccccc1O)C(=O)O (stereo not drawn),-1%,0%,?,24µM*,-27%,?,?
CN1CCc2cc(O)c(O)cc2C(c2ccccc2)C1 (stereo not drawn),3%,0%,1%,?,-2%[56.9 µM],?,?
Clc1ccc(Cn2cc3c(n2)-c2cc4ccccc4n2C3)cc1,.,.,.,.,-6%,.,.
COc1cccc(CNc2ccc(F)c(Cl)c2)c1,-7%,4%,.,24µM*,22%,11µM*,17µM*
Clc1ccc(CN2C3=NCCCN3c3ccccc32)cc1,?,0%,-6%,15µM*,-9%,24µM*,30µM*
O=c1c2ccccc2sn1-c1cccc(Cl)c1,.,.,i,.,.,.,.
O=C1CCc2cc(S(=O)(=O)NCCC(=O)N3CCN(c4cccc(Cl)c4)CC3)ccc2N1,6%,1%,-8%,27µM*,21%,17µM*,?
O=C(O)c1cccc(-n2sc3ccccc3c2=O)c1,?,1%,-10%,6µM*,-133%,15µM*,17µM*
Cc1ccccc1C(=O)NNC(=O)C(=O)Nc1cccc(Cl)c1C,?,-2%,-8%,0%,9%,.,.
CCn1c(N)c(C(=O)NC)sc1=S,6%,-1%,i,?,-97%,9.5µM*,19µM*
O=C(NNc1ccccc1C(F)(F)F)c1sccc1Cl,.,.,.,.,6%,.,.
O=Cc1cn(Cc2ccc([N+](=O)[O-])cc2)c2ccccc12,1%,-6%,-9%,17µM*,-27%,?,?

# Assay outcomes from PubChem.
